# Where “and” joins values, the source holds several entries; their conditions need not be identical. Identical values can stand only once. Results filed as inconclusive are left out. Some compounds were tested as several samples or in several runs, with calls that do not always agree. Calls of active or inactive are those of the source. How the source made its calls, unless noted: active means hit-call score of the fitted dose curve at least 0.9, where 1 is the maximum; inactive means score below 0.9.
# Columns and labels:
# [1] = target: Glucocorticoid receptor (Homo sapiens) (UniProt P04150); experiment: ATG_GR_TRANS: Attagene TRANS-FACTORIAL HepG2 Assay for human Glucocorticoid Receptor (GR) (AID 2282978; active means hit-call score of the fitted dose curve at least 0.9, where 1 is the maximum;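 further: activators score as hits since higher reporter transcript over DMSO is fitted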); settings: HepG2 Attagene TRANS GR reporter, mRNA transcription
# Method in brief: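 Multiplexed TRANS reporter system, HepG2; 24 h exposure; RNA → oligo(dT) RT → reporter-specific PCR → 6-FAM primer extension → HpaI cut → CE fluorescence. Gain-of-signal vs DMSO.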
# [2] = ATG_M_06_TRANS: Attagene TRANS-FACTORIAL HepG2 Assay for M06 Transcription Factor (Internal Marker) (AID 2282983; active means hit-call score of the fitted dose curve at least 0.9, where 1 is the maximum); settings: HepG2 Attagene TRANS M06 internal marker reporter
# Method in brief: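 Measured by capillary electrophoresis of fluorescently labelled RT-PCR products, this endpoint reflects reporter mRNA in HepG2 cells harbouring exogenous NR-GAL4 reporter constructs after 24 h exposure, with DMSO as baseline.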
# [3] = target: Nuclear receptor subfamily 4 group A member 2 (Homo sapiens) (UniProt P43354); experiment: ATG_NURR1_TRANS: Attagene TRANS-FACTORIAL HepG2 Assay for human Nuclear Receptor Related Protein 1 (NURR1) (AID 2282985; active means hit-call score of the fitted dose curve at least 0.9, where 1 is the maximum); settings: HepG2 Attagene TRANS reporter, mRNA readout
# Method in brief: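 After 24 h chemical dosing, total RNA from transiently transfected HepG2 cells was reverse-transcribed and reporter cDNA PCR-amplified, FAM-labelled and analysed by capillary electrophoresis. Activity fitted in positive direction, DMSO as negative control.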
# [4] = target: Transcriptional activator Myb (Homo sapiens) (UniProt P10242); experiment: ATG_Myb_CIS: Attagene CIS-FACTORIAL HepG2 Assay for human Myeloblastosis (Myb) Proto-Oncogene Transcription Factor (AID 2282986); settings: HepG2 Attagene CIS-FACTORIAL Myb reporter transcription; actives raise or lower the signal
# Method in brief: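 Endogenous transcription factor activity at a Myb-responsive cis element is reported in human liver HepG2 cells after 24 h chemical treatment. Reporter mRNA is detected by RT-PCR and capillary electrophoresis fluorescence, with DMSO as baseline.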
# [5] = target: Nuclear respiratory factor 1 (Homo sapiens) (UniProt Q16656); experiment: ATG_NRF1_CIS: Attagene CIS-FACTORIAL HepG2 Assay for human Nuclear Respiratory Factor 1 (NRF1) Orphan Gene (AID 2282987); settings: HepG2 NRF1 cis-element reporter, Attagene multiplex; actives raise or lower the signal
# Method in brief: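 Human hepatoma HepG2 cells carrying transfected promoter-regulated reporter units were incubated with test chemicals for 24 h. Reporter transcripts were measured by RT-PCR plus capillary electrophoresis, and endpoints derived by bidirectional fitting with DMSO as baseline.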
# [6] = ATG_NFI_CIS: Attagene CIS-FACTORIAL HepG2 Assay for human Nuclear Factor I (NFI) (AID 2282989); settings: HepG2 cis-regulatory reporter, NFI response element transcription; actives raise or lower the signal
# Method in brief: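 After transient transfection of HepG2 with cis-promoter reporter constructs and 24 h dosing, RNA is reverse-transcribed, amplified, 6-FAM end-labelled and HpaI-digested before capillary analysis. Bidirectional curve fitting against DMSO.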
# [7] = target: Myc proto-oncogene protein (Homo sapiens) (UniProt P01106); experiment: ATG_Myc_CIS: Attagene CIS-FACTORIAL HepG2 Assay for human Myelocytomatosis (Myc) Proto-Oncogene Transcription Factor (AID 2282990); settings: HepG2, Attagene cis-reporter transcription factor activity; actives raise or lower the signal
# Method in brief: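 DMSO-normalised, bidirectionally fitted reporter mRNA signal. HepG2 cells transfected with cis reporter constructs, treated 24 h; transcripts detected by RT-PCR, 6-FAM primer extension and CE.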
# [8] = ATG_NF_kB_CIS: Attagene CIS-FACTORIAL HepG2 Assay for human Nuclear Factor Kappa B (NF-kB) (AID 2282991); settings: HepG2 Attagene cis-factorial NF-kB reporter mRNA; actives raise or lower the signal
# Method in brief: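 Multiplexed cis-reporter assay in transiently transfected HepG2. 24 h treatment; RNA isolated, RT-PCR, labelled fragments resolved by CE. DMSO baseline.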
# [9] = ATG_NRF2_ARE_CIS: Attagene CIS-FACTORIAL HepG2 Assay for human Nuclear Factor Erythroid 2 Related Factor 2 (NFR2) response to Antioxidant Response Elements (ARE) (AID 2282992); settings: HepG2 Attagene ARE/NRF2 reporter, transcription factor activity; actives raise or lower the signal
# Method in brief: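 Transient MRTU transfection of HepG2; 24 h compound exposure; TriZol RNA, RT with oligo(dT), PCR, 6-FAM primer extension, HpaI cut, CE. Bidirectional fit vs DMSO.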
# [10] = ATG_Oct_MLP_CIS: Attagene CIS-FACTORIAL HepG2 Assay for human Octamer-Binding Transcription Factor (Oct) (AID 2282993); settings: HepG2 Attagene cis-factorial Oct reporter, mRNA; actives raise or lower the signal
# Method in brief: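 Cells of the HepG2 line express promoter-controlled reporter sequences whose mRNA levels, after 24 h treatment, are measured by RT-PCR and capillary electrophoresis. Increases and decreases are scored relative to DMSO.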
# [11] = target: Cellular tumor antigen p53 (Homo sapiens) (UniProt P04637); experiment: ATG_p53_CIS: Attagene CIS-FACTORIAL HepG2 Assay for human p53 Transcription Factor (AID 2282994); settings: HepG2 p53 cis-element reporter, Attagene mRNA; actives raise or lower the signal
# Method in brief: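 HepG2, transient MRTU transfection (cis promoter elements, endogenous TFs); 24 h dosing; RNA isolation, RT-PCR, 6-FAM primer extension, HpaI digest, CE fluorescence; bidirectional fit vs DMSO.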
# [12] = BSK_3C_TissueFactor: BioMAP Diversity Plus: 3C Assay for Tissue Factor Biomarker Activity (AID 2282997); settings: BioMAP 3C HUVEC, tissue factor biomarker readout; actives raise or lower the signal
# Method in brief: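 Values derive from bidirectional curve fitting against DMSO of Tissue Factor ELISA signals, taken 24 h after dosing primary human umbilical vein endothelial cells.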
# [13] = BSK_3C_uPAR: BioMAP Diversity Plus: 3C Assay for Urokinase-type plasminogen activator receptor (uPAR) Biomarker Activity (AID 2282998); settings: BioMAP 3C HUVEC, uPAR biomarker ELISA; actives raise or lower the signal
# Method in brief: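 Endothelial primary cells of human umbilical vein origin received test chemical; 24 h later uPAR was assayed by ELISA. Fitting was bidirectional, DMSO as negative control.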
# [14] = BSK_3C_VCAM1: BioMAP Diversity Plus: 3C Assay for Vascular cell adhesion molecule 1 (VCAM1) Biomarker Activity (AID 2282999); settings: BioMAP 3C HUVEC, VCAM1 ELISA, cytokine-stimulated; actives raise or lower the signal
# Method in brief: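 Human umbilical vein endothelial cells were dosed with compound for 24 h, after which cell-surface VCAM-1 was quantified by ELISA. Bidirectional curve fitting used DMSO as negative control and activity baseline.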
# [15] = BSK_4H_Eotaxin3: BioMAP Diversity Plus: 4H Assay for Eotaxin 3 Biomarker Activity (AID 2283000); settings: primary human endothelial cells (HUVEC); actives raise or lower the signal
# Method in brief: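 Endothelial primary cells (human umbilical vein) exposed to compound for 24 h. ELISA detection of Eotaxin-3.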
# [16] = target: Oxysterols receptor LXR-alpha (Homo sapiens) (UniProt Q13133); experiment: ATG_LXRa_TRANS: Attagene TRANS-FACTORIAL HepG2 Assay for human Liver X Receptor alpha (LXRa) (AID 2282980; active means hit-call score of the fitted dose curve at least 0.9, where 1 is the maximum); settings: HepG2 Attagene TRANS reporter, LXRa transactivation
# Method in brief: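 Transient HepG2 transfectants, 24 h dosing, RT-PCR/CE mRNA reporter quantitation; gain-of-signal vs DMSO.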
# [17] = target: Oxysterols receptor LXR-beta (Homo sapiens) (UniProt P55055); experiment: ATG_LXRb_TRANS: Attagene TRANS-FACTORIAL HepG2 Assay for human Liver X Receptor beta (LXRb) (AID 2282981; active means hit-call score of the fitted dose curve at least 0.9, where 1 is the maximum); settings: HepG2 Attagene TRANS GAL4-LXRb reporter, mRNA
# Method in brief: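 In this TRANS format, exogenous chimeric NR-Gal4 protein activity, not endogenous factors, drives reporter expression in transfected human HepG2 cells. Exposure lasted 24 h; reporter mRNA was read by fluorescent capillary electrophoresis.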
# [18] = target: Hepatocyte nuclear factor 4-alpha (Homo sapiens) (UniProt P41235); experiment: ATG_HNF4a_TRANS: Attagene TRANS-FACTORIAL HepG2 Assay for human Hepatocyte Nuclear Factor 4 alpha (HNF4a) (AID 2282982; active means hit-call score of the fitted dose curve at least 0.9, where 1 is the maximum); settings: HepG2 HNF4a transactivation reporter, mRNA readout
# Method in brief: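 Cells used were human HepG2, transiently carrying GAL4-UAS reporter units read out against exogenous NR-GAL4 chimeras. Reporter transcript levels after 24 h dosing were quantified by fluorescent RT-PCR and capillary electrophoresis.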
# [19] = ATG_M_32_TRANS: Attagene TRANS-FACTORIAL HepG2 Assay for M32 Transcription Factor (Internal Marker) (AID 2282984; active means hit-call score of the fitted dose curve at least 0.9, where 1 is the maximum;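 further: transcript level of a background control reporter unit measured by RT-PCR and capillary electrophoresis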); settings: HepG2 Attagene TRANS M32 internal marker reporter
# Method in brief: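 Human hepatoma HepG2, transient MRTU transfection, 24 h treatment. RNA → RT-PCR → fluorescent primer extension → HpaI digest (2 h, 37 C) → CE. Positive-direction fit vs DMSO.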
# Chain of Nuclear receptor subfamily 4 group A member 2 (Homo sapiens) (P43354 whole entry, looked up): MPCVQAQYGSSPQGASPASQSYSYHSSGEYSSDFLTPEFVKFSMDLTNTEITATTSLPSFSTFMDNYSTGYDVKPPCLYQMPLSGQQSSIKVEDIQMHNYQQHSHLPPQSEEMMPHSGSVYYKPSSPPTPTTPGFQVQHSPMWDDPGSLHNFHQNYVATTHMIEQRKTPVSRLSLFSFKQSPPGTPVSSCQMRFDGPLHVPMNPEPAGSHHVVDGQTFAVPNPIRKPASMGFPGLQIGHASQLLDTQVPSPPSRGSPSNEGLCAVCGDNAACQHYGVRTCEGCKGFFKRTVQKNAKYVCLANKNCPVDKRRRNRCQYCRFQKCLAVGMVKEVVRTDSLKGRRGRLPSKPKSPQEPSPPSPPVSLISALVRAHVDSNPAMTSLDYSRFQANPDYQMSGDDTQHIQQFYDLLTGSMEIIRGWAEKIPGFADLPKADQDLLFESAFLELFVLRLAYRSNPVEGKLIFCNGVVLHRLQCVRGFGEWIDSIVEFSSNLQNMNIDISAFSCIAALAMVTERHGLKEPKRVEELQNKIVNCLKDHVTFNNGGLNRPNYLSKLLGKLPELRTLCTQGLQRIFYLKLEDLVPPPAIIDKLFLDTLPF
# Chain of Cellular tumor antigen p53 (Homo sapiens) (P04637 whole entry, looked up): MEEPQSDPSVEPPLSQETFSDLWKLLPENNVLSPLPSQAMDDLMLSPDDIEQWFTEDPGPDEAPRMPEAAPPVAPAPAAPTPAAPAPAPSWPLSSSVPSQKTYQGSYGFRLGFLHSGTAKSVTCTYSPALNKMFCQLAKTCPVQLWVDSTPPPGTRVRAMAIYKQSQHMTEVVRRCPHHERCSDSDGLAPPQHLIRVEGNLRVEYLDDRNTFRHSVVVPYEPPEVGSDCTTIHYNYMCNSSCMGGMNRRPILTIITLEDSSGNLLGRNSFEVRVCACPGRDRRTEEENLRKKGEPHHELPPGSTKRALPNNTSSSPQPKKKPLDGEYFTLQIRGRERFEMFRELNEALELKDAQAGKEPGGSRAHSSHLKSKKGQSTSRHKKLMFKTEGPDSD
# Chain of Nuclear respiratory factor 1 (Homo sapiens) (Q16656 whole entry, looked up): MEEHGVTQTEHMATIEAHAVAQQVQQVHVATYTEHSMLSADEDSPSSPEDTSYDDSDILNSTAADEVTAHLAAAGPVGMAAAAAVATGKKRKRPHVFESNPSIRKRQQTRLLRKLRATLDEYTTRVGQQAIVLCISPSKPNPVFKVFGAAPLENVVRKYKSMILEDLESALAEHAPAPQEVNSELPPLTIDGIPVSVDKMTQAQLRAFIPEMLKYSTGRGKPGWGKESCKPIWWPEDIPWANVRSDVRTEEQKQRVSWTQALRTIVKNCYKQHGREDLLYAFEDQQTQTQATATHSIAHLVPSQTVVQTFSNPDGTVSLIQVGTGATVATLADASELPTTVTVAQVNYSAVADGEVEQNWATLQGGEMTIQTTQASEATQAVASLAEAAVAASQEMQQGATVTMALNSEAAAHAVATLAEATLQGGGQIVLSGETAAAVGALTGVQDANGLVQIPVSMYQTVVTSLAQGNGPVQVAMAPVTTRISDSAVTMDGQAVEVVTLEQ
# Chain of Myc proto-oncogene protein (Homo sapiens) (P01106 whole entry, looked up): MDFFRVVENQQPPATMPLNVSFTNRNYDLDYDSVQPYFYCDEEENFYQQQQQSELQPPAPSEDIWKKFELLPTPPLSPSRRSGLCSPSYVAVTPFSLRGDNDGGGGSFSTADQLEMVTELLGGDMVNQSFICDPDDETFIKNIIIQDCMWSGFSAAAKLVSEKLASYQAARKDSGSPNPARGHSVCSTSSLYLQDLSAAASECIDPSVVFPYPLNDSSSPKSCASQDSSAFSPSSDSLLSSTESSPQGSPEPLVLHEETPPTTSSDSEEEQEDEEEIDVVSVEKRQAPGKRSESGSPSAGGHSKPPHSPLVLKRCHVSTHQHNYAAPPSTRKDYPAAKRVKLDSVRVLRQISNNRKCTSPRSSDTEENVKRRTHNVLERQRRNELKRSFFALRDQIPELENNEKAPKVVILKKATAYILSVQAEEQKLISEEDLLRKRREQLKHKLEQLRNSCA
# Chain of Oxysterols receptor LXR-alpha (Homo sapiens) (Q13133 whole entry, looked up): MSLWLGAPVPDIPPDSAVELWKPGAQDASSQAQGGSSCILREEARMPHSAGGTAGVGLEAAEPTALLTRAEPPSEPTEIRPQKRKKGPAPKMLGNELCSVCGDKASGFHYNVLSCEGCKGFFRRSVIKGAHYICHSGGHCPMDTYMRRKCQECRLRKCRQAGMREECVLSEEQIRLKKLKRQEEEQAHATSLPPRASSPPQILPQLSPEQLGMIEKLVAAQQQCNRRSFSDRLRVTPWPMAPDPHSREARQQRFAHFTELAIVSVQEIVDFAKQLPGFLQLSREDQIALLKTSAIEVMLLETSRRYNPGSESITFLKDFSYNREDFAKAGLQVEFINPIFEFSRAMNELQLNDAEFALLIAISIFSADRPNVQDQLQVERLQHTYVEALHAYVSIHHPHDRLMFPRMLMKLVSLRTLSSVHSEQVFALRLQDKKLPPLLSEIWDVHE
# Chain of Hepatocyte nuclear factor 4-alpha (Homo sapiens) (P41235 whole entry, looked up, the tested form may be a part): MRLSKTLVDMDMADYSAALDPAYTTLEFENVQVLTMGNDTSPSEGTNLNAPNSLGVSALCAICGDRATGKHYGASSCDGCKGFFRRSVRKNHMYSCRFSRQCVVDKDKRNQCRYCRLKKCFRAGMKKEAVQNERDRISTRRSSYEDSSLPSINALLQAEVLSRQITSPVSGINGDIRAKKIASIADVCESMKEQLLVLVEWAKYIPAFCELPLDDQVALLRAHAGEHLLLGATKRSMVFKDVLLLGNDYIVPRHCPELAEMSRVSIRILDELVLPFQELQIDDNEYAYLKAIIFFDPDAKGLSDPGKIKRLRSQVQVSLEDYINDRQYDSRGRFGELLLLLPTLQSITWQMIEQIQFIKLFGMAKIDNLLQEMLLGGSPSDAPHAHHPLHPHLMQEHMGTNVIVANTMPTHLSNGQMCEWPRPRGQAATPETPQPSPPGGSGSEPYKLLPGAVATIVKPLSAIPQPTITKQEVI
# Chain of Transcriptional activator Myb (Homo sapiens) (P10242 whole entry, looked up): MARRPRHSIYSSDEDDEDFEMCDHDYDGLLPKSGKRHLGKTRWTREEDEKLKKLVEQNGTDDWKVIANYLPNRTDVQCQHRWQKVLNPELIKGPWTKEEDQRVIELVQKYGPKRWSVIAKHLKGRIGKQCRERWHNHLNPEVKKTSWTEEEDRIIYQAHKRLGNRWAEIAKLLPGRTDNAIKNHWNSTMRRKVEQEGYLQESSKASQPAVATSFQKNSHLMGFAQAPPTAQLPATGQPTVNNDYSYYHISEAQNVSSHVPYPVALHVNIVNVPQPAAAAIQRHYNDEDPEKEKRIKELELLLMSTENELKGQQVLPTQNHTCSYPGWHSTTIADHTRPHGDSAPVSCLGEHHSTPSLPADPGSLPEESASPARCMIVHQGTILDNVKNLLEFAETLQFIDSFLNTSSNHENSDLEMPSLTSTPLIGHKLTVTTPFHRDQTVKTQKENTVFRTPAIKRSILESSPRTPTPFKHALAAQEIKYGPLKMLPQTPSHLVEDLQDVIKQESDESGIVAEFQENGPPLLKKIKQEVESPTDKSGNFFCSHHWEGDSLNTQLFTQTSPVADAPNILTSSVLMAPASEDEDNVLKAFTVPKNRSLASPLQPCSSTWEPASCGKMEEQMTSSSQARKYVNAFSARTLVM
# Chain of Glucocorticoid receptor (Homo sapiens) (P04150 whole entry, looked up): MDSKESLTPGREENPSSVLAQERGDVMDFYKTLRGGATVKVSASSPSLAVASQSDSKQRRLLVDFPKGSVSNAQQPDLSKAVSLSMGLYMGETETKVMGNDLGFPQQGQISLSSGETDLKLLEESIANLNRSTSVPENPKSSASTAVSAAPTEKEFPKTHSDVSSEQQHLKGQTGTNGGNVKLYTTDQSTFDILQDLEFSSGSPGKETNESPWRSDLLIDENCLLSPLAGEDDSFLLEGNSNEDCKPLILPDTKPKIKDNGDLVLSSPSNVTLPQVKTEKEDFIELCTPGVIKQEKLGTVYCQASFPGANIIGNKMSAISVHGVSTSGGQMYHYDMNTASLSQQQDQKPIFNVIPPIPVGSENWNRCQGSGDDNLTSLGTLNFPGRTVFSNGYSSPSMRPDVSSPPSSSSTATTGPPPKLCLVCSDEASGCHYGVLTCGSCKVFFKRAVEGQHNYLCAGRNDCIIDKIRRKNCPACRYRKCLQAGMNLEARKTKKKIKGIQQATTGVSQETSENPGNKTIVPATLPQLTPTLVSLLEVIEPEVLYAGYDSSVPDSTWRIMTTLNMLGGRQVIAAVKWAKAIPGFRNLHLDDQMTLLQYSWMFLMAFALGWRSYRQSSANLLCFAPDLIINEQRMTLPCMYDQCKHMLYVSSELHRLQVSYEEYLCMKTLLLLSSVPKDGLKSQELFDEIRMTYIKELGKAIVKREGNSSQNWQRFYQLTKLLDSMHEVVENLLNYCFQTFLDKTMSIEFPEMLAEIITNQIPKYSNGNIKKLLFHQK
structure (smiles),measurement,setting,value
Clc1ccccc1C(c1ccccc1)(c1ccccc1)n1ccnc1,outcome,[1],inactive
same,outcome,[2],inactive
same,outcome,[3],inactive
same,outcome,[4],inactive
same,outcome,[5],inactive
same,outcome,[6],inactive
same,outcome,[7],inactive
same,outcome,[8],inactive
same,AC50,[9],5.21 µM (active)
same,AC50,[10],11.1 µM (active)
same,outcome,[11],inactive
same,AC50,[12],31 µM (active)
same,AC50,[13],14.8 µM (active)
same,AC50,[14],33.1 µM (active)
same,AC50,[15],31.3 µM (active)
CCCCCc1ccc(N)cc1,outcome,[16],inactive
same,outcome,[18],inactive
same,outcome,[2],inactive
same,outcome,[19],inactive
same,outcome,[3],inactive
same,outcome,[5],inactive
same,outcome,[6],inactive
same,outcome,[7],inactive
same,AC50,[8],20.2 µM (active)
same,outcome,[8],inactive
same,outcome,[10],inactive
same,AC50,[11],6.21 µM (active) and 6.72 µM (active)
same,outcome,[11],inactive
same,outcome,[12],inactive
same,outcome,[13],inactive
same,outcome,[14],inactive
same,AC50,[15],14 µM (active)
